Assay results as given in PubChem BioAssay (Tox21).
Inconclusive results are not listed. Activity calls are given as the source filed them. Unless noted, calls follow the shape of the full dose curve.

Assays:
[1] = qHTS assay to identify small molecule agonists of the vitamin D receptor (VDR) signaling pathway - cell viability counter screen (AID 743224; active = well fitted curve in the direction sought with a large enough effect in the repeat runs; an effect the other way counts as inactive or inconclusive; also: series mostly up to about 63 µM; nearly all actives have a fitted effect of over 50% in size)
In short: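 In parallel with the bla FRET readout, cytotoxicity toward VDR-bla cells after 16 h compound exposure was assessed by CellTiter-Glo, with luminescence recorded after a 30 min room-temperature incubation.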

[2] = qHTS assay to identify small molecule antagonists of the vitamin D receptor (VDR) signaling pathway - cell viability counter screen (AID 743225; active = well fitted curve in the direction sought with a large enough effect in the repeat runs; an effect the other way counts as inactive or inconclusive; also: nearly all actives have a fitted effect of over 50% in size)
In short: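 Viability counter screen run in the same wells as the beta-lactamase reporter assay: HEK 293T VDR-UAS-bla cells, 16 h compound exposure at 37C with 3 nM (final) 1-alpha,25-dihydroxyvitamin D3. CellTiter-Glo luminescence, 30 min, room temperature.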

[3] = qHTS assay to identify small molecule agonists of the NFkB signaling pathway - cell viability counter screen (AID 1159515); also: series mostly up to about 61 µM; nearly all actives have a fitted effect of over 55% in size
In short: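 Plate 2,000 NFkB-bla ME-180 cells/well; incubate overnight. Add compounds, 5 hr at 37 C. Add FRET substrate, 1.5 hr RT. Add CellTiter-Glo, 30 min RT; read luminescence.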

[4] = qHTS assay to identify small molecule agonists of the endoplasmic reticulum stress response signaling pathway (AID 1159516; active = well fitted activation curve with a large enough effect in the signal ratio in the repeat runs, not every such curve was filed as active; the % refers to the signal ratio)
In short: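 Beta-lactamase expression from the ER stress response element in HeLa reporter cells is quantified with the LiveBLAzer B/G FRET substrate, read at 405 nm excitation after 2 hr at room temperature, following 5 hr compound treatment at 37 C.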

[5] = qHTS assay to identify small molecule agonists of the endoplasmic reticulum stress response signaling pathway - cell viability counter screen (AID 1159517); also: series mostly up to about 61 µM; nearly all actives have a fitted effect of over 50% in size
In short: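 Steps: seed 1,500 ESRE-bla HeLa cells per well; incubate overnight at 37 C, 5% CO2; add compounds in DMSO for 5 hr; run FRET substrate 2 hr RT; add CellTiter-Glo, wait 30 min, read luminescence.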

[6] = qHTS assay to identify small molecule antagonists of the retinoid-related orphan receptor gamma (ROR-gamma) signaling pathway - cell viability counter screen (AID 1159520; active = well fitted curve in the direction sought with a large enough effect in the repeat runs; an effect the other way counts as inactive or inconclusive; also: nearly all actives have a fitted effect of over 50% in size)
In short: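 Tet-on ROR gamma CHO cells were given compounds for 2 hr, then doxycycline hyclate at 1 uM final, and incubated 16 hr at 37 C. Viability was measured as ATP content by CellTiter-Glo luminescence.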

[7] = target: Nuclear receptor ROR-gamma (Homo sapiens) (UniProt P51449); assay: qHTS assay to identify small molecule antagonists of the retinoid-related orphan receptor gamma (ROR-gamma) signaling pathway (AID 1159521; active = well fitted curve in the direction sought with a large enough effect in the repeat runs; an effect the other way counts as inactive or inconclusive)
In short: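 Luminescence readout (ONE-Glo, 30 min RT) after 16 h doxycycline induction; loss of signal scored as antagonism. CHO cells with TET-inducible RORγ and RORE-LUC reporter; compounds added 2 h before 1 uM final doxycycline.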

[8] = qHTS assay to identify small molecule agonists of the AP-1 signaling pathway - cell viability counter screen (AID 1159525); also: nearly all actives have a fitted effect of over 55% in size
In short: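 Same-well cytotoxicity counter screen of the Tox21 10K library in ME-180 cells. The readout is ATP-dependent luminescence after 5 h compound treatment. Data are normalised to DMSO and tetra n-octyl ammonium bromide controls.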

[9] = qHTS assay to identify small molecule agonists of the AP-1 signaling pathway (AID 1159526)
[10] = target: Retinoic acid receptor RXR-alpha (Homo sapiens) (UniProt P19793); assay: qHTS assay to identify small molecule agonists of the RXR signaling pathway (AID 1159527); also: nearly all actives have a fitted effect of over 35% in size
In short: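 Agonist mode; 9-cis retinoic acid positive control. HEK 293T UAS-bla reporter cells, 2% charcoal-stripped FBS, 16 hr compound exposure at 37 C/5% CO2. LiveBLAzer B/G FRET substrate 2 hr RT; ex 405, em 460/530 nm.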

Measured: Potency

Sequence of Retinoic acid receptor RXR-alpha (Homo sapiens) (P19793 whole entry, looked up): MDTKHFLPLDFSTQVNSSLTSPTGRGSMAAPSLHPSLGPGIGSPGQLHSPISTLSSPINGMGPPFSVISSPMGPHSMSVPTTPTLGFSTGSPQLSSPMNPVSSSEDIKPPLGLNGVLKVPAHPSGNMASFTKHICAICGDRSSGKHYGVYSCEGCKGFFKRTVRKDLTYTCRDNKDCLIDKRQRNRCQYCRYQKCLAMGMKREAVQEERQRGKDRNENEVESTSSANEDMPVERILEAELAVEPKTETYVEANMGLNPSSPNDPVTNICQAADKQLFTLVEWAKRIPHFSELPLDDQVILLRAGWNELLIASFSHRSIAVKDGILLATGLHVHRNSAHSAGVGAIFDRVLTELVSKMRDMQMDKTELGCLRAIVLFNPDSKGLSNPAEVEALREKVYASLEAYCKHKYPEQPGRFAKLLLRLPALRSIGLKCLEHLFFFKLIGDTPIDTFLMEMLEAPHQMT

CC1(C)C(=O)C(C)(C)C1=O
inactive: all assays above

CCN1CCN(C(=O)N[C@@H](C(=O)N[C@@H]2C(=O)N3C(C(=O)O)=C(CSc4nnnn4C)CS[C@H]23)c2ccc(O)cc2)C(=O)C1=O
not listed: [1] | [2]
inactive: all other assays above

CC(C)(C)c1ccc(C(=O)CCCCl)cc1
inactive: all assays above

CC(C)C(C)C
not listed: [2]
inactive: all other assays above

CCOC(=O)CC
not listed: [2]
inactive: all other assays above

CCC(C)c1nccnc1OC (centres undefined)
inactive: all assays above

Cc1cc(O)c(Cl)cc1C
inactive: all assays above

COC(=O)/C=C(\C)CCC=C(C)C
not listed: [1] | [2] | [10]
inactive: all other assays above

Cc1ccc2cccnc2c1
not listed: [2]
inactive: all other assays above

C=CC(C)(CCC=C(C)C)OC(=O)C(C)C (centres undefined)
not listed: [2]
inactive: all other assays above

CCO[Si](CC(C)C)(OCC)OCC
not listed: [1] | [2]
inactive: all other assays above

CC/C=C\CCCCCCCCCCOC(C)=O
not listed: [2]
inactive: all other assays above

CC1=C(O)C(=O)CO1
inactive: all assays above

c1coc(Cn2cccc2)c1
inactive: all assays above

C=CC(=O)OCCOCCOCC
not listed: [2]
inactive: all other assays above

CCCOc1ccc(C(=O)OCCN(CC)CC)cc1N
inactive: all assays above

COc1ccc(Cl)cc1C
inactive: all assays above

Cc1ccc2ccccc2n1
not listed: [2]
inactive: all other assays above

C[n+]1ccccc1/C=N/O
inactive: all assays above

Cc1ccccc1C#N
inactive: all assays above

Cc1ccc(Br)cc1
inactive: all assays above

CCOC(=O)CN1CCCC1=O
inactive: all assays above

COc1cnc(NS(=O)(=O)c2ccc(N)cc2)nc1
inactive: all assays above

CCCCCCC(=O)c1ccccc1
inactive: all assays above

COCCCOc1cc(C[C@@H](C[C@H](N)[C@@H](O)C[C@H](C(=O)NCC(C)(C)C(N)=O)C(C)C)C(C)C)ccc1OC
not listed: [1] | [2]
inactive: all other assays above
